The entries come from a sample that favours hits as a whole.
Pf Dd2 inh: qHTS Primary assay for Inhibitors of Plasmodium falciparum Dd2 growth in vitro. Potency, µM (top dose mostly 28.9 µM), actives largely listed as inhibitors. 4.3% of 120,000 active. P. falciparum Dd2 growth, SYBR Green, 72 h; active means well fitted inhibition curve with a large enough effect; further: nearly all actives have a fitted effect of over 65% in size
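Readout: SYBR Green fluorescence, 485 nm excitation, 535 nm emission, after ~16 h lysis at 37C. Before that, Dd2-infected red cells (2.5% hematocrit) grew 72 h with compound, 29 uM top final concentration.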
Each line names hits and unclear results; the compound was inactive in the other large screens.

O=C(NCCN1CCCC1)c1c(OCC2CC2)cc(=O)n2c1CCOCC2	none
O=S(=O)(NC1CCc2nnc(C3CC3)n2CC1)c1ccc2c(c1)OCCO2 (stereo not given)	none
COCCN1CCN(C[C@@H]2C=C(C)[C@H](Cc3nnc(-c4cccnc4)o3)C[C@H]2C(C)C)CC1	none
COc1ccc(NC(=O)CSc2nc3c([nH]c4ccccc43)c(=O)n2-c2ccccc2)c(OC)c1	Pf Dd2 inh 5.01µM
CC(NC(=O)c1noc(-c2ccc3c(c2)OCO3)n1)c1ccc(F)cc1 (stereo not given)	none
CC(C)c1cc(C(=O)N2C[C@@H](C)[C@](O)(C3CC3)C2)nc2ncnn12	none
COc1ccc(-c2nc3c(c(=O)[nH]2)CCN(C(=O)COc2ccc(F)c(F)c2)C3)cc1	none
COc1cccc(-c2ccc(-c3nc(C4CCOC4)no3)o2)c1 (stereo not given)	none
COC(=O)c1ccc2nc(CO[C@H]3CN(Cc4cccc(C#N)c4)C[C@H]3F)[nH]c2c1	none
COCC(=O)N[C@H](C)c1onc(C)c1C(=O)O	none
O=c1n(CC2CC2)nc2n1CCN(S(=O)(=O)c1cnc[nH]1)CC2	none
COc1ccccc1OCCNC(=O)C1(C)CCCCC(=O)N1 (stereo not given)	none
CCOc1ccc(C2=CC(c3cc(Br)ccc3F)n3ncnc3N2)cc1Cl (stereo not given)	Pf Dd2 inh 11.2µM
CC(=O)N1CC(=O)Nc2ccc(F)cc2C1c1ccccc1 (stereo not given)	none
CN1C(=O)c2cccn2CC1CNC(=O)c1nccn1C (stereo not given)	none
COc1ccc(Cn2ccc3nc(C)c(C(=O)N4CCN(c5ccc(F)cc5)CC4)cc3c2=O)cc1	none
O=C(NCc1ccccc1F)c1ccc2c(c1)CN(CC1=Cc3ccccc3OC1)CCO2	none
Cc1cccc(NC(=O)c2ccc(Cn3nc(N4CCN(c5ccccc5)CC4)ccc3=O)o2)c1C	Pf Dd2 inh 11.2µM
COc1ccccc1CN1CCC(CNC(=O)c2cnn(-c3ccc(Cl)cc3)c2C2CCN(C(=O)OC(C)(C)C)CC2)CC1	Pf Dd2 inh 1.3µM
CCc1cn(C[C@H](NC2CCCCC2)C(=O)O)c(=O)[nH]c1=O	none
COC(=O)c1ccc(Cl)cc1NC(=O)N(Cc1ccc(C)o1)C1CCN(C(C)=O)CC1	none
Cc1noc(C)c1CN1CCN(c2ccc(F)cc2)CC1	none
CC(C)N1CCC[C@H]1c1nc(-c2ccc(N3CCN(C)CC3)nc2)no1	Pf Dd2 inh 10µM
Cc1cn2nnc(C(=O)N3CCN(c4ccccc4)CC3)c2c(=O)[nH]1	none
O=C(Nc1ccc2c(N3CCCCC3)ncnc2c1)c1ccsc1	Pf Dd2 inh 7.08µM
Cc1cccc(NC(=O)N2CC(=O)Nc3sc4c(c3C2c2ccccc2)CCCC4)c1C (stereo not given)	Pf Dd2 inh 11µM
CC(C)(C)OC(=O)N1CCC(c2c(C(=O)Nc3ccc4c(c3)OCCO4)cnn2-c2ccc(F)cc2)CC1	Pf Dd2 inh 7.9µM
NC(=O)[C@H](Cc1cccs1)NC(=O)C1=C[C@@H](NC(=O)CC2(CC(=O)O)CCCC2)[C@@H](O)[C@H](O)C1	none
Cc1cnc(C2CCN(C(=O)c3ccc(Cl)cc3)CC2)[nH]1	none
CN(Cc1ccccc1)C(=O)C1=NO[C@@H]2CN(Cc3ccc(F)cc3)C[C@H]12	none
COc1ccc(-c2cn3c(n2)sc2cc(C(=O)Nc4cccc(OC)c4)ccc23)cc1	none
CCC(CC)C(=O)N1CCCN(S(C)(=O)=O)c2ccccc21	none
COCc1nc(C2CCCN(C(=O)c3cc(OC)cc(OC)c3)C2)no1 (stereo not given)	none
O=C(CCc1ccccc1)N(Cc1cccnc1)c1nc2c(F)cc(F)cc2s1	Pf Dd2 inh 10µM
O=C1CO[C@H](c2ccc(NS(=O)(=O)Cc3ccccc3)cc2)[C@@H](CO)N1C1CCOCC1	none
CCOc1ccc(-n2c(=O)c3c4c(sc3n(Cc3cc(=O)n5cc(Cl)ccc5n3)c2=O)CCC4)cc1	none
Cc1sc(-n2cccc2)c(C(C)NC(=O)Nc2ccccc2Cl)c1C (stereo not given)	Pf Dd2 inh 5.62µM
FC(F)Oc1ccccc1CN(CC1CCN(C2CCCC2)CC1)CC1CCCO1 (stereo not given)	Pf Dd2 inh 7.08µM
Cc1ncccc1C(=O)NCC(=O)N1CCCCCNC(=O)CC1c1ccccc1 (stereo not given)	none
COC(=O)[C@H](Cc1ccc(OC)cc1)NC(=O)[C@@H]1CN(C(=O)c2cccc(F)c2)CCN1C(C)=O	none
CCc1nc2c(c(-c3ccc(O)cc3)n1)CCN(Cc1cccn1C)CC2	Pf Dd2 inh 8.9µM
O=C(CC[C@H]1NC(=O)c2ccccc2NC1=O)NCCc1ccncc1	none
O=C(NCc1ccc(F)cc1)C1CN(Cc2ccccc2)C(=O)N1 (stereo not given)	none
C#CCN1C(=O)C(O)(CC(=O)c2ccc(OC)c(OC)c2)c2cc(Br)ccc21 (stereo not given)	none
NC(=O)N1CCCC(C(=O)N2CCCN(c3ccc(F)cc3)CC2)C1 (stereo not given)	none
O=[S+]1([O-])NCC2(CCN(Cc3cccc4ccccc34)C2)Nc2ccccc21 (stereo not given)	Pf Dd2 inh 13µM
CCC(=O)N(C1CCOCC1)C1CCN(Cc2cc(F)cc(F)c2)CC1	none
Cc1nonc1OCCNC(=O)c1ccc2nc(Cc3ccccc3F)oc2c1	none
O=C(NCc1ccc2c(c1)OCO2)C1CCCN(c2nc3ncccc3o2)C1 (stereo not given)	none
COC(=O)[C@H](Cc1ccc(OC)cc1)NC(=O)[C@@H]1CN(S(C)(=O)=O)CCN1S(=O)(=O)c1ccccc1	none
COCCN1C(=O)c2ccccc2C(C(=O)Nc2nc3c(s2)CCC3)C12CCCC2 (stereo not given)	Pf Dd2 inh 13µM
CN1CCC(NC2(Cc3cc(CCO)on3)COC2)CC1	none
O=C1CCC2(CCCO2)CCN1Cc1ccccc1F (stereo not given)	none
COC(=O)[C@H](Cc1ccc(OC)cc1)NC(=O)[C@@H]1CNCCN1C(C)=O	none
CC(C)C1CN(c2ccc(C#N)cn2)CCC(=O)N1Cc1ccc(F)cc1 (stereo not given)	none
COc1cccc(CC(=O)N2CCCC3(C2)NC(=O)N(Cc2ccc(Cl)cc2)C3=O)c1 (stereo not given)	none
Cc1ccc(Cl)cc1-n1ncc2c(NCCCc3ccccc3)ncnc21	none
N#Cc1ccc(C(=O)NC2CCN(c3cc(-c4ccc(Cl)cc4)[nH]n3)CC2)cc1	none
Cc1ccc(CNC(=O)c2c(Nc3ccccc3C)sc(C(=O)c3ccc(F)cc3)c2N)cc1	none
CCOc1ccc2c(n1)CCN(C(=O)c1ccc(OCC)c(OCC)c1)C2	none
CCN1c2cc(C(=O)NCc3cc(OC)ccc3OC)ccc2C(=O)N2CCCCC21 (stereo not given)	none
CCn1nccc1C(=O)N1CCCCCC1c1nnc(-c2ccccc2)o1 (stereo not given)	none
O=C(NCc1ccncc1)c1nc(-c2cccnc2)c2cnccn12	none
CN1CCC(OC2CCN(C(=O)c3cccc(Br)c3)CC2)CC1	none
CN1C(=O)CS(=O)C12CCNCC2 (stereo not given)	none
c1ccc2c(c1)CCCN2CCCNc1ncncn1	none
COc1ccccc1CNC(=O)c1ccc2c(c1)CCN2S(=O)(=O)c1ccccc1	none
Cc1ccc2cc(CN3C[C@@H](CO)[C@H](c4nc(C)no4)C3)c(=O)[nH]c2c1	none
COc1ccc(CCNC(=O)CCCn2c(=O)c3ccccc3n(CC(=O)Nc3c(C)cc(C)cc3C)c2=O)cc1OC	none
CCOC(=O)c1ccc(NC(=O)c2cnn(-c3ccc(C)cc3C)c2C2CCN(C(=O)OC(C)(C)C)CC2)cc1	Pf Dd2 inh 13µM

Source: PubChem (National Center for Advancing Translational Sciences (NCATS))
